An excerpt weighted towards active compounds, which were near 4.4% of everything screened.
p53ts 32C tox – p53ts cell cytotoxicity, permissive temperature | H1299-p53A138V at 32C, ATP luminescence viability, 24 h | 130,000 compounds, 0.93% hits | Potency, µM (titrated, usually from 46.1 µM), actives largely listed as cytotoxic; further: nearly all actives have a fitted effect of over 55% in size
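ATP-content luminescence (ATPlite) read-out after 24 h compound exposure at 32C in H1299-p53A138V cells (600/well). Tested up to 46 uM. Normalized to DMSO (0%) and 100 uM tamoxifen (100% killing); Hill-fit AC50.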
p53ts 39C tox – p53ts cell cytotoxicity, nonpermissive temperature; H1299-p53A138V viability at 39C, ATP luminescence, 24 h; Potency, µM (titrated, usually from 46.1 µM), most hits filed as cytotoxic; 130,000 compounds, 1.5% hits; AID 902; further: nearly all actives have a fitted effect of over 55% in size
12-hLO inh – 12-hLO (ALOX12) enzyme inhibition; 150,000 compounds, 0.12% hits; AID 1452; purified 12-hLO, xylenol orange hydroperoxide absorbance; Potency, µM (highest dose often 57.1 µM), actives largely listed as inhibitors; P18054; further: nearly all actives have a fitted effect of over 55% in size
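Hydroperoxide output read as Fe(III)-xylenol orange absorbance, 573-to-405 nm ratio, after 30 min reaction with 40 uM arachidonic acid. Enzyme: 150 nM purified human 12hLO, 15 min compound preincubation; 25 mM Hepes pH 7.0, room temperature.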
HPGD inh – inhibitors of human 15-hydroxyprostaglandin dehydrogenase (HPGD). P15428. purified HPGD, NADH fluorescence kinetic, PGE2 substrate. Potency, µM, hits mostly inhibitors. 150,000 compounds, 4.3% hits; active means well fitted inhibition curve with a large enough effect, not every such curve was filed as active; inconclusive means small, poorly fitted or top-dose-only effect, or another doubt; inactive means no such curve, though single readings can be large or run the other way
Target sequence (P15428 whole entry, looked up): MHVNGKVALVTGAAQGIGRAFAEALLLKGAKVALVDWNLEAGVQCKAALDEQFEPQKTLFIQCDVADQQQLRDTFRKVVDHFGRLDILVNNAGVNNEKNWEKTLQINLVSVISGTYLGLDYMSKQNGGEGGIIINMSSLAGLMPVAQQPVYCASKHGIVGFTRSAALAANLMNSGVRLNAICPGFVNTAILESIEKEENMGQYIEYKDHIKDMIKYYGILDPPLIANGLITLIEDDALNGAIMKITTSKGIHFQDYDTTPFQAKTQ
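NADH formation kinetics: reaction with 30 uM PGE2 and 1 mM NAD+ (final), 20 nM enzyme, Tris-HCl pH 8 with Tween 20, after 15 min compound preincubation at room temperature. Fluorescence change, last versus first of five reads.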
A number is an active result; [ ] = remark or other dose. Unless noted, the call rests on the fitted dose curve; in most records, active means well fitted curve in the direction sought with a large enough effect; inconclusive means small, poorly fitted or top-dose-only effect, or another doubt; inactive means no such curve, though single readings can be large; an effect the other way counts as inactive or inconclusive.

Screening COc1ccc(NC(=O)Cn2c(=O)n(-c3ccccc3)c(=O)c3c4c(sc32)CCCC4)cc1 returned p53ts 32C tox inconclusive and p53ts 39C tox 25µM.
Screening O=C(Nc1ccc(Cl)cc1)N1CCCN(Cc2ccccc2F)C1 returned 12-hLO inh inactive and HPGD inh 13µM.
Screening C=CCNc1ncnc2c1cnn2-c1ccc(C)cc1C returned p53ts 32C tox inactive, p53ts 39C tox inactive, 12-hLO inh inactive and HPGD inh 14µM.
`CCCOc1ccccc1-c1nc2n[nH]nc2c(=O)[nH]1` gave p53ts 32C tox inactive, p53ts 39C tox inactive, 12-hLO inh inactive and HPGD inh 8.9µM.
For CCCOc1ccc(-c2nn(-c3ccccc3)cc2/C=C2\SC(N)=NC2=O)cc1C the results were p53ts 39C tox inactive, 12-hLO inh inactive and HPGD inh 10µM.
O=S(=O)(NCc1ccc(F)cc1)c1cccc(S(=O)(=O)N2CCOCC2)c1 was read as 12-hLO inh inactive and HPGD inh inactive.
`CCCOc1ccc(/C=C/C(=O)Nc2sc(C)c(C)c2C(=O)OCC)cc1OC` gave p53ts 32C tox inactive and p53ts 39C tox inactive.
O=C(Nc1nnc(-c2ccccc2Cl)o1)c1ccco1 was read as p53ts 32C tox 13µM, p53ts 39C tox 10µM, 12-hLO inh inconclusive and HPGD inh inactive.
Screening COc1cc(C)ccc1OCCCOc1c(Cl)cccc1Cl returned 12-hLO inh inactive and HPGD inh 11µM.
`Nc1nnnn1/N=C/c1ccccc1OCc1ccc(Cl)cc1` gave p53ts 32C tox inactive, p53ts 39C tox inactive, 12-hLO inh inactive and HPGD inh inconclusive.
For c1cc2c(cc1C1CCCCC1)c1c3n2CCN[C@H]3CCC1 the results were p53ts 32C tox 25µM, p53ts 39C tox 10µM, 12-hLO inh inactive and HPGD inh inactive.
Screening CC(C)c1ccc(NC(=O)CSC2=Nc3ccccc3C3=NC(CCC(=O)NCc4cccs4)C(=O)N23)cc1 (stereo not drawn) returned p53ts 32C tox inactive and p53ts 39C tox inactive.
Screening O=C(C1CCN(S(=O)(=O)c2cccc3cccnc23)CC1)N1CCN(C2CCCC2)CC1 returned p53ts 32C tox inactive, p53ts 39C tox inactive, 12-hLO inh inactive and HPGD inh inactive.
CC(C)(C)c1nc2ccccc2c2nnc(SCC(=O)NCc3ccco3)n12 was read as p53ts 32C tox inactive, p53ts 39C tox inactive, 12-hLO inh inactive and HPGD inh 16µM.
For COc1ccc(Cl)cc1N(C)C(=O)CCc1nc(-c2ccc(C)cc2)no1 the results were p53ts 32C tox inactive, p53ts 39C tox inactive, 12-hLO inh inactive and HPGD inh inactive.
`COc1cccc(-n2nnnc2SCC(=O)Nc2nc3c(s2)CCCC3)c1` gave p53ts 32C tox inactive, p53ts 39C tox inactive, 12-hLO inh inactive and HPGD inh 25.1µM.
Screening COc1cc(/C=C(\C#N)c2nc3ccccc3[nH]2)ccc1OC(=O)c1ccco1 returned 12-hLO inh inactive and HPGD inh inconclusive.
Screening Clc1cccc(-c2nnc(-c3ccccc3)o2)c1 returned p53ts 32C tox 10µM, p53ts 39C tox 13µM, 12-hLO inh inactive and HPGD inh inactive.
`Cc1ccccc1Nc1c(-c2cccnc2)nc2ccc(Cl)cn12` gave p53ts 32C tox inactive and p53ts 39C tox inactive.
`COC(=O)[C@H](COC(C)(C)C)NC(=O)O[C@@H]1C(=O)c2cc(Br)ccc2O[C@H]1c1ccc2c(c1)OCO2` gave HPGD inh inactive.
O=C(CSc1nc2cc(Cl)ccc2s1)c1ccco1 was read as p53ts 32C tox inactive, p53ts 39C tox inactive, 12-hLO inh inactive and HPGD inh 22.4µM.
`Cc1ccc(C2CC(c3ccccc3)=NN2C(=S)Nc2ccccc2)o1` (stereo not drawn) gave 12-hLO inh inconclusive and HPGD inh 18µM.
Oc1ccc(Br)cc1/C=N/n1cnc2ccccc21 was read as p53ts 32C tox inactive, p53ts 39C tox inactive, 12-hLO inh inactive and HPGD inh 14µM.
`CCc1cc2c(nc1CC)CCN(CC/C(C)=N/OC[C@@H](O)COCc1ccco1)C2` gave p53ts 32C tox inactive[9.22 µM] and p53ts 39C tox inactive[9.22 µM].
`CC(C)(C)NC(=O)CSc1nc(O)cc(=O)[nH]1` gave 12-hLO inh inactive and HPGD inh inactive.
C[N+](C)(C)[C@H](Cc1c[nH]c(=S)[nH]1)C(=O)O was read as p53ts 32C tox inactive[9.22 µM], p53ts 39C tox inactive[9.22 µM], 12-hLO inh inactive[11.4 µM] and HPGD inh inactive.
O=C(CSc1nc2ccccc2s1)Nc1cc(S(=O)(=O)N2CCOCC2)ccc1O was read as 12-hLO inh inactive and HPGD inh 13µM.
